Results on 30 compounds are retold here after ChEMBL document CHEMBL1157539, “Thousands of chemical starting points for antimalarial lead identification” (Nature, 2010).

The structures appear in SMILES notation.

Format in all cases: functional
The subject of test [1] is Plasmodium falciparum. The test can be described thus: GSK_TCMDC: Inhibition of Plasmodium falciparum 3D7 in whole red blood cells, using parasite LDH activity as an index of growth. Test compounds present at 2uM.
Test [2] has as its system Plasmodium falciparum. Nature of the test: GSK_TCMDC: Inhibition of Plasmodium falciparum Dd2 in whole red blood cells, using parasite LDH activity as an index of growth. Test compounds present at 2uM.
Another test deals with HepG2. Nature of the test: GSK_TCMDC: Percent inhibition of human HepG2 cell line. Test compounds present at 10uM.

For orientation: Inhibition means the change of the read-out against control, counted positive when it falls. Low values mean a response near the control, high ones a response far below the control. Consider `CCOc1ccc(NC(=O)c2ccc(NCCCN3CC(C)CC(C)C3)c([N+](=O)[O-])c2)cc1` (stereo not given), for which the values for the Inhibition in the test on Plasmodium falciparum [1], with Plasmodium falciparum [2] and with HepG2 were 100%, 60% and 3%, respectively.

As for `Cc1cc(N[C@@H](Cc2ccccc2)C(=O)NC2CCCC2)nc(NCCc2cccs2)n1.O=C(O)C(F)(F)F`, the values for the Inhibition in the test with Plasmodium falciparum [1], with Plasmodium falciparum [2] and with HepG2 were 99%, 14% and 0%, respectively.

Turning to `CN(C)c1ccc(C=C2SC(=O)N=C2Nc2ccccc2)cc1`, the Inhibition in the test on Plasmodium falciparum [1] came out at 97%; in the test on Plasmodium falciparum [2] it was 96%; in the test on HepG2, 42%.

Turning to `CN(C)CCCNC(=O)c1ccccc1Sc1ccccc1C#N.Cl`, the Inhibition was 89% with Plasmodium falciparum [1], 3% in the test with Plasmodium falciparum [2] and 11% with HepG2.

Take `Cc1cccc2nc(-c3ccc(-c4ccc(CN5CCCC(O)C5)cc4)cc3)[nH]c12.O=C(O)C(F)(F)F` (stereo not given): the Inhibition with Plasmodium falciparum [1] is recorded as 100%; with Plasmodium falciparum [2], 54%; in the test with HepG2 it was 41%.

`COc1cccc(CNC[C@@H](O)[C@H](Cc2ccccc2)NC(=O)c2cc(OC(C)C)cc(N3CCCCS3(=O)=O)c2)c1.Cl`: the Inhibition in the test on Plasmodium falciparum [1] is 95%; with Plasmodium falciparum [2] it was 49%; in the test with HepG2, 8%.

As for `CCCCCC(C)C(C)c1cc(O)c2c(c1)OC(C)(C)CC2c1cc[n+]([O-])cc1` (stereo not given), the Inhibition in the test with Plasmodium falciparum [1] worked out at 96%; with Plasmodium falciparum [2] it was 7%; in the test with HepG2, 0%.

Consider `CCN(CCCN1CCCCC1)c1cc(C)nc(Nc2ccc(C)c(F)c2)n1.O=C(O)C(F)(F)F`, for which the Inhibition in the test with Plasmodium falciparum [1] is listed as 100%; in the test on Plasmodium falciparum [2], 92%; with HepG2, 20%.

As to `COCCNCc1cccc(-c2ccccc2CN(C(=O)c2ccc3c(c2)OCO3)c2ccc(OC)cc2)c1.O=C(O)C(F)(F)F`, the Inhibition in the test on Plasmodium falciparum [1] is 90%; in the test on Plasmodium falciparum [2] it was 46%; in the test with HepG2 it was 6%.

`CO/C(=C\C=C\c1cc2cc(Cl)c(Cl)cc2[nH]1)C(=O)NC1CC(C)N(C)C(C)C1` (stereo not given): the figures for the Inhibition in the test on Plasmodium falciparum [1], with Plasmodium falciparum [2] and with HepG2 were 97%, 57% and 64%, respectively.

Turning to `O=C(/C=C/c1ccc(Cl)c(Cl)c1)NCCCCCN1CCC(C(=O)Nc2ccc3c(c2)OCO3)CC1`, the Inhibition in the test on Plasmodium falciparum [1] is 92%; in the test on Plasmodium falciparum [2], 0%; in the test with HepG2 it was 18%.

Consider `Oc1cc(NCc2ccccc2NCc2ccc(Cl)c(Cl)c2)nc2ccccc12`, for which the Inhibition is 93% in the test with Plasmodium falciparum [1], 98% in the test with Plasmodium falciparum [2] and 10% with HepG2.

As to `COc1ccc(Nc2nc(NCc3cccc(NS(C)(=O)=O)c3)cc(-c3ccc(OC)cc3)n2)cc1`, the Inhibition in the test on Plasmodium falciparum [1] turned out to be 84%; in the test with Plasmodium falciparum [2], 5%; with HepG2, 0%.

On to `COc1cccc(OC)c1C(=O)N1CCC2(CC1)C(=O)N(CC(=O)NC1CCCCC1)CN2c1ccccc1`, for which the Inhibition with Plasmodium falciparum [1] was found to be 92%; in the test on Plasmodium falciparum [2], 91%; in the test on HepG2 it was 16%.

In the case of `O=C(CCCc1ccccc1)Nc1cccc(N2CCC(N3CCN(c4ccccc4O)CC3)CC2)c1`, the figures for the Inhibition in the test on Plasmodium falciparum [1], in the test on Plasmodium falciparum [2] and in the test with HepG2 were 98%, 41% and 31%, respectively.

For `CC(C(=O)Nc1ccc(Br)cc1Br)N1CCN(C(=O)c2ccco2)CC1` (stereo not given), the Inhibition in the test with Plasmodium falciparum [1] is reported as 91%; in the test with Plasmodium falciparum [2], 84%; with HepG2, 3%.

With `COc1cc(Cc2cnc(N)nc2N)c2ccsc2c1OC.Cl`, the Inhibition with Plasmodium falciparum [1] is recorded as 92%; with Plasmodium falciparum [2], 4%; in the test on HepG2 it was 5%.

As for `O=C(NCCCCN1CCC(c2ccc3c(c2OCc2ccccn2)CCCC3)CC1)c1ccc(NC(=O)c2ccc(Cl)cc2)cc1`, the results for the Inhibition with Plasmodium falciparum [1], in the test with Plasmodium falciparum [2] and in the test with HepG2 were 100%, 70% and 31%, respectively.

For `C=CCn1c(Sc2ccc(C#N)c([N+](=O)[O-])c2)nnc1-c1ccc(Cl)cc1`, the Inhibition in the test with Plasmodium falciparum [1] was determined as 97%; in the test with Plasmodium falciparum [2], 85%; in the test with HepG2, 13%.

Take `Cc1ccc(Nc2nccc(NCC(O)c3cccc(C)c3)n2)cc1` (stereo not given): the Inhibition is 90% with Plasmodium falciparum [1], 23% in the test on Plasmodium falciparum [2] and 22% with HepG2.

Turning to `COc1cc(-c2nnc(SCC(=O)Nc3cc(C)on3)n2C)cc(OC)c1O`, the Inhibition is listed as 89% with Plasmodium falciparum [1], 2% with Plasmodium falciparum [2] and 2% with HepG2.

For `CCc1cn2c3c(cc(C(=O)N[C@@H](Cc4ccccc4)[C@H](O)CNCC(C)C)cc13)N(C)S(=O)(=O)CC2`, the Inhibition in the test on Plasmodium falciparum [1] is recorded as 98%; with Plasmodium falciparum [2] it was 99%; in the test on HepG2, 0%.

For the compound `Nc1cc(-c2ccc(-c3cccs3)s2)nc2ccccc12`, the Inhibition in the test with Plasmodium falciparum [1] stood at 100%; with Plasmodium falciparum [2] it was 50%; in the test with HepG2, 32%.

For `CC(=O)/N=C1\N=C(NC(C)=O)NC(C)(C)N1OCCCOc1ccc(Cl)c(Cl)c1`, the Inhibition worked out at 96% with Plasmodium falciparum [1], 94% with Plasmodium falciparum [2] and 65% in the test with HepG2.

On to `COc1cc2nc(N3CCC(CNC(=O)c4cccc5cccnc45)CC3)nc(N)c2cc1OC`, for which the figures for the Inhibition in the test on Plasmodium falciparum [1], in the test on Plasmodium falciparum [2] and with HepG2 were 99%, 33% and 34%, respectively.

For `CCNc1cc(C(=O)N[C@@H](Cc2ccccc2)[C@H](O)CNCc2cc(OC)cc(OC)c2)cc(N2CCCC2=O)c1.Cl`, the results for the Inhibition in the test with Plasmodium falciparum [1], in the test on Plasmodium falciparum [2] and in the test with HepG2 were 100%, 75% and 0%, respectively.

On to `O=C(Nc1ccc(-c2nc3ccccc3[nH]2)cc1)c1ccc(S(=O)(=O)N2CCCCC2)cc1`, for which the Inhibition worked out at 95% in the test on Plasmodium falciparum [1], 6% in the test with Plasmodium falciparum [2] and 23% in the test on HepG2.

Regarding `Cc1ccc(-c2ccc(Cl)cc2Oc2cnc(N)nc2N)o1`, the Inhibition with Plasmodium falciparum [1] is listed as 100%; in the test on Plasmodium falciparum [2] it was 3%; with HepG2 it was 15%.

Regarding `CN(Cc1c(Cl)cnn1C)S(=O)(=O)c1ccc2ccccc2c1`, the values for the Inhibition in the test on Plasmodium falciparum [1], with Plasmodium falciparum [2] and with HepG2 were 94%, 36% and 7%, respectively.

Turning to `CC(=O)N1CCC(C(=O)Nc2ccc(-c3cccc(-c4nc5cc(C(F)(F)F)ccc5[nH]4)c3)cc2)CC1`, the Inhibition is on record as 88% with Plasmodium falciparum [1], 33% in the test with Plasmodium falciparum [2] and 82% with HepG2.
